Compounds with a hit are over-represented: about 3.6% of the library has one in this group of screens.
Pf apPOL inh = Pf-apPOL DNA polymerase inhibition | 0.25% of 210,000 active | inhibition, % at 10 µM | Recombinant Pf-apPOL, molecular beacon fluorescence, 1.5 h
mHTT CaM bind = disrupts binding of mutant huntingtin to calmodulin. AlphaScreen His-mHTT/GST-CaM binding, luminescence. inhibition, % at 15 µM. P42858. AID 1671202. 3.6% of 190,000 active;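 further: 0% = both proteins with DMSO and 100% = one protein alone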
Target sequence (P42858 whole entry, looked up, stated change not applied): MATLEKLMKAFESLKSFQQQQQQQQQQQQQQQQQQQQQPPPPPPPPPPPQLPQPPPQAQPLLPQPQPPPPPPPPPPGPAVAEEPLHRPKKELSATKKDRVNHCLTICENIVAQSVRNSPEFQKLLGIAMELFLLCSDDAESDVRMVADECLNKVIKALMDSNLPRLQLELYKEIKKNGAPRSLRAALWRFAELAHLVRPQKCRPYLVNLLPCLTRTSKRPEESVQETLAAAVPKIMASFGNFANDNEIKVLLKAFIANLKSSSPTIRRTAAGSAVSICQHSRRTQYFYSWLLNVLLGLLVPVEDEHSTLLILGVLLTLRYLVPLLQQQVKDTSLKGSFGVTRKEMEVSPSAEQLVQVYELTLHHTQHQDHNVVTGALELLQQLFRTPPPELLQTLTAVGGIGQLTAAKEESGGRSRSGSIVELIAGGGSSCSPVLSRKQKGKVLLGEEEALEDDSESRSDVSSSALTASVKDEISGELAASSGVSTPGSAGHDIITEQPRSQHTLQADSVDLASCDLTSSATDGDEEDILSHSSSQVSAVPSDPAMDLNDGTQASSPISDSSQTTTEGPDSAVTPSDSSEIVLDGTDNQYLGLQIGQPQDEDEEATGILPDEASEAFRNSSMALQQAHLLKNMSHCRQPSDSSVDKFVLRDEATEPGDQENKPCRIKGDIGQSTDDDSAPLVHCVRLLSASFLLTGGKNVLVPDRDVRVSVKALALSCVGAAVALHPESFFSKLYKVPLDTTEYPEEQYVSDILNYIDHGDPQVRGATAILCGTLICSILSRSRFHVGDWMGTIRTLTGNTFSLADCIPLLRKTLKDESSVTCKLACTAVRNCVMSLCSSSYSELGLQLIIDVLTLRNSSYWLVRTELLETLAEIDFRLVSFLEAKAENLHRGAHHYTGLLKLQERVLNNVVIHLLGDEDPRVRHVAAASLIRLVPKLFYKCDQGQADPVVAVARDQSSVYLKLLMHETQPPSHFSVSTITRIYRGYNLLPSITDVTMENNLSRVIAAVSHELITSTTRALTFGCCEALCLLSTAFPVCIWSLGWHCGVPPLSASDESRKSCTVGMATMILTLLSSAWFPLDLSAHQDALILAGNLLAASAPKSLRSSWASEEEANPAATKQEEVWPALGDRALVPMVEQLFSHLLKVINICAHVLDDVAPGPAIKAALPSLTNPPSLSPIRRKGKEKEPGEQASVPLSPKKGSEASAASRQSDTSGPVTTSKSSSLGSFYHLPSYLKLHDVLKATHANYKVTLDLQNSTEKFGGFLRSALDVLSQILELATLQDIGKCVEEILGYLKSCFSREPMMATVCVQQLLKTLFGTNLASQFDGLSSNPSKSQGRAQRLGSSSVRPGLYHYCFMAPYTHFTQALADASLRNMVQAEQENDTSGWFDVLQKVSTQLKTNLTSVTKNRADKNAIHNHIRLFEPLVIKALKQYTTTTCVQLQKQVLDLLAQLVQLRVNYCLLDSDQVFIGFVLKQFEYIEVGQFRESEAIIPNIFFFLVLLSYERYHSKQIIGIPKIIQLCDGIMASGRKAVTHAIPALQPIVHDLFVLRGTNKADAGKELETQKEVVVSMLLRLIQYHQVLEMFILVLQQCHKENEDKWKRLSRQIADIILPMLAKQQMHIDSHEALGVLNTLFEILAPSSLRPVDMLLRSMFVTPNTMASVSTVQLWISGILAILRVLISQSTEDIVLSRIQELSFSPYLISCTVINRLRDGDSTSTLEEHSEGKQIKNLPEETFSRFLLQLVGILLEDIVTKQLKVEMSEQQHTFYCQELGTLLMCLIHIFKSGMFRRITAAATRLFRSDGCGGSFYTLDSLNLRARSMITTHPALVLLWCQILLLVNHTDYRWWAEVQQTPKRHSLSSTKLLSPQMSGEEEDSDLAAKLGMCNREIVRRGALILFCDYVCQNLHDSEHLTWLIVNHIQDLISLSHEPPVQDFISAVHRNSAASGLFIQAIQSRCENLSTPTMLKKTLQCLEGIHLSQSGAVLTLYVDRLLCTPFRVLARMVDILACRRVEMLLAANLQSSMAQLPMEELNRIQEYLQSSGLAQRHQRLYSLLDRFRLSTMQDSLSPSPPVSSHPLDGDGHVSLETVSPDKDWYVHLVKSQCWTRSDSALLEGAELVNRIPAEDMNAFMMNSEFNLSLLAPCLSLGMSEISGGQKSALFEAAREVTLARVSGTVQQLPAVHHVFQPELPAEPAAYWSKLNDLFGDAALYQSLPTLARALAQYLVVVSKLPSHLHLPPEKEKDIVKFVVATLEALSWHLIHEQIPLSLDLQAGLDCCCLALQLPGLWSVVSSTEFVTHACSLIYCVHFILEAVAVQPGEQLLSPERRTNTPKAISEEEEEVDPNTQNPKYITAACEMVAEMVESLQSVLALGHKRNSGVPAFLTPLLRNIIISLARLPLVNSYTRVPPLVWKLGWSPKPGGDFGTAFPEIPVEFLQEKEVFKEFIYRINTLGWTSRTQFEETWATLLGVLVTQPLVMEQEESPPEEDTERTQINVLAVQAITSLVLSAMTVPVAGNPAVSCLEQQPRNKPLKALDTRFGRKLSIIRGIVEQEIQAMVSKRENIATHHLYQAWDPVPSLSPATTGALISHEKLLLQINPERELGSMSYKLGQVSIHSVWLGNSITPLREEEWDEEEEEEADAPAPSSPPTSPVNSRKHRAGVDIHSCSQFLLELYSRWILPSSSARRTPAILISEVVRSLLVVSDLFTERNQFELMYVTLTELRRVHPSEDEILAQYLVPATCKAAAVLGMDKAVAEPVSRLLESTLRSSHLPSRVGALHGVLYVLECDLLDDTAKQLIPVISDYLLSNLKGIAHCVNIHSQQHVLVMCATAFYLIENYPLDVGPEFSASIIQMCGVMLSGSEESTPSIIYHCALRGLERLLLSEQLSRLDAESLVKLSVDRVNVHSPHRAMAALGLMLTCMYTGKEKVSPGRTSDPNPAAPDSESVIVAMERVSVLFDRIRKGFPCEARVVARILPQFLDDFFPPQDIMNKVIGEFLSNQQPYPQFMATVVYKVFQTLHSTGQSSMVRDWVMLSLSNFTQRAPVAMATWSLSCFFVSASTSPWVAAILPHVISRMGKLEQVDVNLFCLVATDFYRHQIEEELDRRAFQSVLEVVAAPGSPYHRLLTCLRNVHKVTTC
Starred values were filed as active, the others as inactive; · = no result given; ! = not confirmed by another sample. No stated cut-off is given here; in the data, active means inhibition above about 50%; inactive means the rest.

SMILES | Pf apPOL inh | mHTT CaM bind
Cc1ccc(C(=O)N2CCN(c3cccc(Cl)c3)CC2)cc1 | -6 | 23
COc1cccc(C2CC(c3ccc(Br)cc3)Nc3ncnn32)c1OC (stereo not drawn) | -8 | 51*
Cc1nc2c(c(N3CCC(C(N)=O)CC3)n1)CCC2 | 2 | -6
CC(=O)Nc1cccc(N2CC(C(=O)Nc3cccc(C(F)(F)F)c3)CC2=O)c1 (stereo not drawn) | 0 | 2
Cc1c(CC(Cl)(Cl)Cl)c2c(n1-c1ccc([N+](=O)[O-])cc1)CCCC2=O | -8 | 73*
O=c1c(-c2ccccc2)coc2c3c(ccc12)OCN(C1CCS(=O)(=O)C1)C3 (stereo not drawn) | -5 | -1
CC(C)CCNC(=O)C1CCCN(c2nnc3ccc(C(F)(F)F)cn23)C1 (stereo not drawn) | 0 | 7
CC1(C)CC(=O)C2=C(C1)OC(N)=C(C#N)C2c1cn(-c2ccccc2)nc1-c1ccccc1 (stereo not drawn) | 1 | 76*
CC1CCN(c2ccc(N3CCC(C(=O)NCc4ccc(Cl)cc4)CC3)nn2)CC1 | -8 | 5
CN1C(=O)C(O)(CC(=O)c2ccccn2)c2cc(Br)ccc21 (stereo not drawn) | -6 | 2
CCN1c2ccccc2C(=O)NC12CCN(C(=O)NCc1ccc(F)cc1)CC2 | -10 | 1
CC(=O)N1CCc2[nH]c3ccc(C(=O)NCc4ccc(N5CCOCC5)cc4)cc3c2C1 | -3 | 56*
CC(C)(C)NC(=O)N1CCC(n2c(-c3ccoc3)nc3cccnc32)C1 (stereo not drawn) | -2 | 7
CCCc1ccc(S(=O)(=O)N2CCC(C(=O)NCCc3csc(C)n3)CC2)cc1 | -5 | 18
COc1ccc(CNc2cccc(N(C)C)c2)cc1 | -3 | 96*
O=C(c1ccc(Cl)cc1)N1CCCC2(CC(c3ccc(Cl)cc3)=CO2)C1 (stereo not drawn) | -5 | -12
C[C@@H]1C(c2cccc(Cl)c2)=NN(c2ccc(Br)cc2)[C@H]1C(=O)N1CCOC1=O | -1 | 57*
O=C(NC1(C(Cl)(Cl)Cl)Oc2ccccc2O1)C(F)(F)F | -6 | -5
Cc1[nH]c2ccccc2c1CCNC(=O)/C(=C/c1ccc2c(c1)OCO2)NC(=O)c1ccccc1 | -8 | 75*
COc1ccccc1NC1=CC(=NS(=O)(=O)c2ccc(F)cc2)c2ccccc2C1=O | 2 | 94*
Cc1ccccc1NCN1C(=O)S/C(=C\c2ccc(F)cc2)C1=O | -5 | 28
CCCn1ccc2sc(C)c(C(=O)N3CCN(c4ccc(F)cc4)CC3)c2c1=O | 1 | 60*
CC1c2cccn2CCN1C(=O)Nc1cccc(F)c1 (stereo not drawn) | -1 | 2
COc1ccc(Cl)cc1S(=O)(=O)N1CCCC(C)(C(=O)NCc2ccccc2)C1 (stereo not drawn) | -2 | 95*
COc1cccc(C(=O)N2CCc3c(nc4cc(-c5ccccc5)[nH]n4c3=O)C2)c1OC | 5 | 66*
SMILES | Pf apPOL inh | mHTT CaM bind
CC(=O)N1CCC(n2c(C)nc(C(=O)Nc3ccc(C)cc3)c2C)CC1 | -7 | 10
CC(C(=O)Nc1ccccn1)N1C(=O)C2C3C=CC(C3)C2C1=O (stereo not drawn) | 2 | 3
O=C1[C@H](Cc2ccccc2)NC/C=C\C[C@H](c2ccco2)N1Cc1ccccc1 | 1 | 51*
CSc1ccccc1C(=O)NCCN1CCN(C(=O)c2cccs2)CC1 | -2 | -19
COc1cc(-c2ccc(/C=C(\C#N)c3nc4ccc(C)cc4[nH]3)o2)c(OC)cc1Cl | -20 | 35
O=C(CCSc1ccc(Cl)cc1)Nc1nnc(COc2ccccc2)o1 | -34 | -2
CCCCC(=O)N1C/C=C\C(c2ccc(OC)cc2)N(Cc2ccc(F)cc2)C(=O)[C@@H]1Cc1ccccc1 (stereo partly drawn) | 0 | 47
Cc1cccc(COC[C@H](Cc2ccccc2)N2CCN(C(=O)c3ccc(Cl)c(Cl)c3)CCC2=O)c1 | 0 | 100*
CC(=O)N1c2ccccc2CCc2ccc([N+](=O)[O-])cc21 | -7 | 0
Fc1ccc(N2CCN(c3ncc4c(n3)CCN(Cc3ccc(F)c(F)c3)C4)CC2)cc1 | 1 | -1
COc1ccccc1NC(=O)C1CCCN(c2cnn(C)c(=O)c2)C1 (stereo not drawn) | 0 | 2
CCOC(=O)c1ccc(NC(=O)N2CCOc3ccc(C)cc32)cc1 | -14 | 2
COc1ccccc1C(=O)N1CCN=C1N1CCN(c2cccc(Cl)c2)CC1 | 0 | 48
CCOc1ccccc1NC(=O)N1CCC2(CC1)Nc1ccccc1-n1cccc12 | -7 | 21
COc1cccc(C2C=C(c3ccc(C)cc3)Nc3ncnn32)c1 (stereo not drawn) | -5 | 18
CSc1ccc(CN2C(=O)CCC2(C)C(=O)NCc2ccccc2)cc1 (stereo not drawn) | -2 | 3
COc1ccc2c(c1)CN(c1ccccc1I)CO2 | -1 | 44
COc1cccc(C=C2N=C(c3cccs3)OC2=O)c1OC | 0 | ·
O=C(CC(=O)c1ccccc1O)c1cccc(F)c1 | 2 | 57*
CN(Cc1ccccc1)c1ncnc(N)c1[N+](=O)[O-] | 92*! | 9
CC(C)NC(=O)c1cncc(-c2ccc(F)cc2F)c1 | 63* | 6
CCC(C)NC(=O)c1csc(-c2ccncc2)n1 (stereo not drawn) | 0 | -5
Cc1cc(C)c2nc(-c3ccc(N)cc3)oc2c1 | 12 | 18
CCOCCCNC(=O)c1c[nH]c2ccc(S(=O)(=O)N(C)c3ccc(F)cc3)cc2c1=O | -12 | 3
Cc1oc(C2CCN(C(=O)CCc3ccccc3)CC2)nc1C(=O)N1CCCC1 | -2 | 9
SMILES | Pf apPOL inh | mHTT CaM bind
O=C(Nc1nc(-c2ccccc2)cs1)c1ccccc1 | -5 | -10
CN(C)c1ccc(/C=C2\C(=O)Nc3ccc(Br)cc32)cc1 | -34 | 99*
COc1ccc(S(=O)(=O)N2CC3CN(C(=O)C4CCCO4)CC(C2)O3)cc1 (stereo not drawn) | -2 | 5
CCN1CCN(C(=O)c2ccn3c(-c4ccccc4)nnc3c2)CC1 | -2 | -7
COc1ccc(C(=O)N2N=C(c3ccc(Br)cc3)CC2(O)C(F)(F)F)cc1 (stereo not drawn) | 2 | 24
O=[N+]([O-])c1ccc2nc(SCc3c[nH]c4ccccc34)sc2c1 | -9 | 58*
CCN1C(=O)Cc2cc(C(=O)N3CCN(c4ccccc4C)CC3)ccc21 | 1 | 68*
CC(=O)NC(c1ccc(C)cc1)c1cc([N+](=O)[O-])c2cccnc2c1O (stereo not drawn) | -7 | 100*
CCN(C)c1ccc(/C=C2/C(=O)N(c3ccc(C)c(C)c3)N=C2C)cc1 | 0 | 58*
Cn1ccc2c(N3CCCCC3)cc3c(c21)C1CCC3C1 (stereo not drawn) | -5 | 78*
CN1CCCc2cc(C(CNC(=O)C(=O)Nc3ccc4c(c3)OCCO4)N(C)C)ccc21 (stereo not drawn) | -10 | 37
CCC(C)c1ccc(OCCCCN2CCN(C)CC2)cc1 (stereo not drawn) | -1 | 54*
CC12CCC(c3nc4cc(Cl)c(Cl)cc4nc31)C2(C)C (stereo not drawn) | -1 | -4
CCCc1c(C)nc2c(C(=O)NCc3ccc(OC)cc3)c[nH]n2c1=O | -1 | 10
Cc1ccc(-n2nc(C)c3sc(N4CCCC(C(=O)NCc5cccnc5)C4)nc32)cc1 (stereo not drawn) | 2 | 14
CCNC(=O)Nc1cccc(N2CCCN(Cc3cc(C)cc(C)c3)C2=O)c1 | 1 | 14
CN(C)CN1C(=O)C(=Nc2cccnc2)c2ccccc21 | 1 | 5
O=C(NCc1nc(-c2ccccc2)no1)c1cc(-c2ccco2)on1 | -4 | -11
Cc1ccc2ccc(C(Nc3ccccn3)c3ccc(N(C)C)cc3)c(O)c2n1 (stereo not drawn) | 4 | 100*
O=C(CN1CCc2ccccc2C1C(=O)N1CCCCC1)NCc1ccc(F)cc1Cl (stereo not drawn) | -8 | 0
COc1ccccc1C=C1Oc2c(ccc3c2CN(Cc2ccncc2)CO3)C1=O | -30 | 5

Source: PubChem
